{"source": "the supplement of paper PMC8728848", "binders": {"B1": {"name": "Gal 3 (Homo sapiens), P17931 (protein)", "chain": "MADNFSLHDALSGSGNPNPQGWPGAWGNQPAGAGGYPGASYPGAYPGQAPPGAYPGQAPPGAYHGAPGAYPGAPAPGVYPGPPSGPGAYPSSGQPSAPGAYPATGPYGAPAGPLIVPYNLPLPGGVVPRMLITILGTVKPNANILDFQRGNDVAFHFNPRFNENNRRVIVCNTKLDNNWGREEIQSVFPFESGKPFKIQVLVEPDHFKVAVNDAHLLQYNHRVKKLNEISKLGISGDIDLTSASYTMI"}}, "test_in_all_cases": "glycan array binding signal (z-score within array); higher = stronger binding", "conditions_in_all_cases": "glycan notation: IUPAC condensed, linker removed; mutation: R186I", "key": {"[1]": {"molecular_target": "Fuc(a1-2)Gal(b1-3)GalNAc(b1-3)Gal", "method_in_brief": "(§1)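 Arrays were curated from the Consortium for Functional Glycomics database, 3228 in total, and kept only where the protein sequence was available. Binding is expressed as a within-array Z-score. This score was averaged across arrays of the same protein sequence at different concentrations or buffers and across linkers, and negative values can be read as non-binding.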"}, "[2]": {"molecular_target": "Fuc(a1-2)Gal(b1-3)GalNAc(b1-3)Gal(a1-4)Gal(b1-4)Glc", "method_in_brief": "as §1"}, "[3]": {"molecular_target": "Fuc(a1-2)Gal(b1-3)GlcNAc(b1-3)[Fuc(a1-3)[Gal(b1-4)]GlcNAc(b1-6)]Gal(b1-4)Glc", "method_in_brief": "as §1"}, "[4]": {"molecular_target": "Fuc(a1-2)Gal(b1-4)GlcNAc(b1-2)Man(a1-3)[Fuc(a1-2)Gal(b1-4)GlcNAc(b1-2)Man(a1-6)]Man(b1-4)GlcNAc(b1-4)GlcNAc", "method_in_brief": "as §1"}, "[5]": {"molecular_target": "Fuc(a1-2)[Gal(a1-3)]Gal(b1-3)GlcNAc(b1-2)Man(a1-3)[Fuc(a1-2)[Gal(a1-3)]Gal(b1-3)GlcNAc(b1-2)Man(a1-6)]Man(b1-4)GlcNAc(b1-4)GlcNAc", "method_in_brief": "as §1"}, "[6]": {"molecular_target": "Fuc(a1-2)[Gal(a1-3)]Gal(b1-4)GlcNAc(b1-2)Man(a1-3)[Fuc(a1-2)[Gal(a1-3)]Gal(b1-4)GlcNAc(b1-2)Man(a1-6)]Man(b1-4)GlcNAc(b1-4)GlcNAc", "method_in_brief": "as §1"}, "[7]": {"molecular_target": "Fuc(a1-2)[GalNAc(a1-3)]Gal(b1-3)GlcNAc(b1-2)Man(a1-3)[Fuc(a1-2)[GalNAc(a1-3)]Gal(b1-3)GlcNAc(b1-2)Man(a1-6)]Man(b1-4)GlcNAc(b1-4)GlcNAc", "method_in_brief": "as §1"}, "[8]": {"molecular_target": "Fuc(a1-2)[GalNAc(a1-3)]Gal(b1-4)GlcNAc(b1-2)Man(a1-3)[Fuc(a1-2)[GalNAc(a1-3)]Gal(b1-4)GlcNAc(b1-2)Man(a1-6)]Man(b1-4)GlcNAc(b1-4)GlcNAc", "method_in_brief": "as §1"}, "[9]": {"molecular_target": "Fuc(a1-2)[GalNAc(a1-3)]Gal(b1-4)GlcNAc(b1-3)Gal(b1-4)GlcNAc(b1-3)Gal(b1-4)GlcNAc", "method_in_brief": "as §1"}, "[10]": {"molecular_target": "Fuc(a1-3)[Gal3S(b1-4)]GlcNAc", "method_in_brief": "as §1"}, "[11]": {"molecular_target": "Fuc(a1-3)[Gal3S(b1-4)]GlcNAc6S", "method_in_brief": "as §1"}, "Gal(a1-4)Gal(b1-4)GlcNAc": {"molecular_target": "Gal(a1-4)Gal(b1-4)GlcNAc", "method_in_brief": "as §1"}, "[12]": {"molecular_target": "Gal(b1-3)Gal(b1-4)GlcNAc(b1-2)Man(a1-3)[Gal(b1-3)Gal(b1-4)GlcNAc(b1-2)Man(a1-6)]Man(b1-4)GlcNAc(b1-4)GlcNAc", "method_in_brief": "as §1"}, "[13]": {"molecular_target": "Gal(b1-3)GalNAc(a1-3)[Fuc(a1-2)]Gal(b1-4)GlcNAc", "method_in_brief": "as §1"}, "[14]": {"molecular_target": "Gal(b1-3)GlcNAc(b1-3)Gal(b1-4)GlcNAc", "method_in_brief": "as §1"}, "[15]": {"molecular_target": "Gal(b1-3)GlcNAc(b1-3)Gal(b1-4)[Fuc(a1-3)]GlcNAc(b1-6)[Gal(b1-3)GlcNAc(b1-3)]Gal(b1-4)Glc", "method_in_brief": "as §1"}, "[16]": {"molecular_target": "Gal(b1-3)GlcNAc(b1-6)Gal(b1-4)GlcNAc", "method_in_brief": "as §1"}, "[17]": {"molecular_target": "Gal(b1-3)[Fuc(a1-4)]GlcNAc(b1-2)Man(a1-3)[Gal(b1-3)[Fuc(a1-4)]GlcNAc(b1-2)Man(a1-6)]Man(b1-4)GlcNAc(b1-4)GlcNAc", "method_in_brief": "as §1"}, "[18]": {"molecular_target": "Gal(b1-3)[GlcNAc(b1-6)]GalNAc", "method_in_brief": "as §1"}, "[19]": {"molecular_target": "Gal(b1-4)GlcNAc(b1-3)Gal(b1-3)GlcNAc", "method_in_brief": "as §1"}, "[20]": {"molecular_target": "Gal(b1-4)GlcNAc(b1-3)[Gal(b1-4)GlcNAc(b1-6)]Gal(b1-4)GlcNAc", "method_in_brief": "as §1"}, "Gal3S(b1-4)Glc": {"molecular_target": "Gal3S(b1-4)Glc", "method_in_brief": "as §1"}, "[21]": {"molecular_target": "Gal3S(b1-4)[Fuc(a1-3)]Glc", "method_in_brief": "as §1"}, "[22]": {"molecular_target": "GalNAc(b1-3)Gal(a1-4)Gal(b1-4)GlcNAc(b1-3)Gal(b1-4)Glc", "method_in_brief": "as §1"}, "Glc(a1-6)Glc(a1-6)Glc": {"molecular_target": "Glc(a1-6)Glc(a1-6)Glc", "method_in_brief": "as §1"}, "GlcNAc(b1-3)Man": {"molecular_target": "GlcNAc(b1-3)Man", "method_in_brief": "as §1"}, "[23]": {"molecular_target": "Man(a1-2)Man(a1-3)[Man(a1-2)Man(a1-6)]Man(a1-6)[Man(a1-2)Man(a1-2)Man(a1-3)]Man", "method_in_brief": "as §1"}, "Man(a1-6)Man": {"molecular_target": "Man(a1-6)Man", "method_in_brief": "as §1"}, "[24]": {"molecular_target": "Neu5Ac(a2-3)Gal(b1-4)GlcNAc(b1-2)Man(a1-3)[GlcNAc(b1-2)Man(b1-4)GlcNAc(b1-2)Man(a1-6)]Man(b1-4)GlcNAc(b1-4)GlcNAc", "method_in_brief": "as §1"}, "[25]": {"molecular_target": "Neu5Ac(a2-3)Gal(b1-4)[Fuc(a1-3)]GlcNAc", "method_in_brief": "as §1"}, "[26]": {"molecular_target": "Neu5Ac(a2-6)Gal(b1-4)GlcNAc(b1-3)Gal(b1-4)GlcNAc(b1-3)Gal(b1-4)GlcNAc", "method_in_brief": "as §1"}, "[27]": {"molecular_target": "Neu5Ac9Ac(a2-6)Gal(b1-4)GlcNAc", "method_in_brief": "as §1"}, "[28]": {"molecular_target": "Neu5Gc(a2-3)Gal(b1-4)GlcNAc", "method_in_brief": "as §1"}, "[29]": {"molecular_target": "Neu5Gc(a2-3)Gal(b1-4)[Fuc(a1-3)]GlcNAc", "method_in_brief": "as §1"}}, "note": "Shown is part of a subset that was picked to be rich in the strongest signals.", "data": [{"binder": "B1", "values": [{"measurement": "glycan array binding signal (z-score)", "setting": "[1]", "value": -0.188}, {"measurement": "glycan array binding signal (z-score)", "setting": "[2]", "value": -0.055}, {"measurement": "glycan array binding signal (z-score)", "setting": "[3]", "value": -0.187}, {"measurement": "glycan array binding signal (z-score)", "setting": "[4]", "value": 2.01}, {"measurement": "glycan array binding signal (z-score)", "setting": "[5]", "value": 5.08}, {"measurement": "glycan array binding signal (z-score)", "setting": "[6]", "value": 10.8}, {"measurement": "glycan array binding signal (z-score)", "setting": "[7]", "value": 3.39}, {"measurement": "glycan array binding signal (z-score)", "setting": "[8]", "value": 8.83}, {"measurement": "glycan array binding signal (z-score)", "setting": "[9]", "value": -0.113}, {"measurement": "glycan array binding signal (z-score)", "setting": "[10]", "value": -0.147}, {"measurement": "glycan array binding signal (z-score)", "setting": "[11]", "value": -0.154}, {"measurement": "glycan array binding signal (z-score)", "setting": "Gal(a1-4)Gal(b1-4)GlcNAc", "value": -0.127}, {"measurement": "glycan array binding signal (z-score)", "setting": "[12]", "value": 11.1}, {"measurement": "glycan array binding signal (z-score)", "setting": "[13]", "value": -0.146}, {"measurement": "glycan array binding signal (z-score)", "setting": "[14]", "value": -0.166}, {"measurement": "glycan array binding signal (z-score)", "setting": "[15]", "value": -0.002}, {"measurement": "glycan array binding signal (z-score)", "setting": "[16]", "value": -0.173}, {"measurement": "glycan array binding signal (z-score)", "setting": "[17]", "value": -0.173}, {"measurement": "glycan array binding signal (z-score)", "setting": "[18]", "value": -0.128}, {"measurement": "glycan array binding signal (z-score)", "setting": "[19]", "value": 0.065}, {"measurement": "glycan array binding signal (z-score)", "setting": "[20]", "value": 0.077}, {"measurement": "glycan array binding signal (z-score)", "setting": "Gal3S(b1-4)Glc", "value": -0.189}, {"measurement": "glycan array binding signal (z-score)", "setting": "[21]", "value": -0.171}, {"measurement": "glycan array binding signal (z-score)", "setting": "[22]", "value": 2.69}, {"measurement": "glycan array binding signal (z-score)", "setting": "Glc(a1-6)Glc(a1-6)Glc", "value": -0.021}, {"measurement": "glycan array binding signal (z-score)", "setting": "GlcNAc(b1-3)Man", "value": -0.189}, {"measurement": "glycan array binding signal (z-score)", "setting": "[23]", "value": -0.075}, {"measurement": "glycan array binding signal (z-score)", "setting": "Man(a1-6)Man", "value": -0.185}, {"measurement": "glycan array binding signal (z-score)", "setting": "[24]", "value": -0.073}, {"measurement": "glycan array binding signal (z-score)", "setting": "[25]", "value": -0.164}, {"measurement": "glycan array binding signal (z-score)", "setting": "[26]", "value": -0.107}, {"measurement": "glycan array binding signal (z-score)", "setting": "[27]", "value": -0.185}, {"measurement": "glycan array binding signal (z-score)", "setting": "[28]", "value": -0.157}, {"measurement": "glycan array binding signal (z-score)", "setting": "[29]", "value": -0.165}]}]}
